From publication PMC4336329 (PLoS ONE, 2015)
Hit rate of the full screen: of about 310,000 compounds, about 14,000 (4.5%) showed an effect of 50% or more. Effects have a minus sign here. The sample holds strong results, similar compounds and a random draw of the others, so the mix is not that of the screen.

Target: human ether-à-go-go-related gene (hERG) potassium channel (human, UniProt Q12809)
Test: primary screen, population patch clamp on CHO cells stably expressing hERG; higher = less effect of the substance
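Further: peak tail current of the secondary pulse compared with the same well before compound.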

human ether-à-go-go-related gene (hERG) potassium channel, sequence (Q12809 whole entry, looked up): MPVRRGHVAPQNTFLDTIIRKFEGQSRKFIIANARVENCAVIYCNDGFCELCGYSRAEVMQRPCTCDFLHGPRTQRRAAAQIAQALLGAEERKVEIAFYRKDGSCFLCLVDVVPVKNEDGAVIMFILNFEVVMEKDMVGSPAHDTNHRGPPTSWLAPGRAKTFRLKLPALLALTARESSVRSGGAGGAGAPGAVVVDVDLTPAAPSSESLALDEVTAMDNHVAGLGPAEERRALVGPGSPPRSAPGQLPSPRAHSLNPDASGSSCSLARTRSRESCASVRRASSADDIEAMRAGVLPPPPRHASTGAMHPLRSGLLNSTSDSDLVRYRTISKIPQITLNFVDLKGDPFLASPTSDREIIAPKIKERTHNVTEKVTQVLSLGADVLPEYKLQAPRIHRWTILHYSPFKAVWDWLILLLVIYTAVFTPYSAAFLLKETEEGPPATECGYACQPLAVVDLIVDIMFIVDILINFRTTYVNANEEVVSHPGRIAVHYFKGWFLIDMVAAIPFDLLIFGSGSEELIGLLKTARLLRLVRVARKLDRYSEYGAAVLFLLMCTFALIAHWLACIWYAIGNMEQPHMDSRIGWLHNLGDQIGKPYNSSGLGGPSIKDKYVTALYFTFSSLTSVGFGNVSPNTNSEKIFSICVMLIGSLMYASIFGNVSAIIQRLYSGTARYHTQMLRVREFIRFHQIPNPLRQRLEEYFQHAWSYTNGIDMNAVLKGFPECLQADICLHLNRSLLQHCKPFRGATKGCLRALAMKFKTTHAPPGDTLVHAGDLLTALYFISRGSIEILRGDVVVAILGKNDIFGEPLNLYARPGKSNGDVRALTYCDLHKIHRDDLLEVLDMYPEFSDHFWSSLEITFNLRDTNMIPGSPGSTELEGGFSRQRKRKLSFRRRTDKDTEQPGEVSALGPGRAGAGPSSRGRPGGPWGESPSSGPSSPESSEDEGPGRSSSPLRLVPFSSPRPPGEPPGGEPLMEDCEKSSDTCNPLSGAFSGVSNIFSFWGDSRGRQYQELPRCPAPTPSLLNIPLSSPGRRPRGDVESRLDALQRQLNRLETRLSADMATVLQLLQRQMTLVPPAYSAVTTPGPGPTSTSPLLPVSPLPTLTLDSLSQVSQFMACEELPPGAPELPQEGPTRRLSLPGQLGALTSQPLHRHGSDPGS

SMILES | hERG current change (%, negative = inhibition) at 10uM
OC(CNCC1COc2ccccc2O1)COc1ccccc1F (stereo not shown) | 1.11%
Cc1cc(C)nc(Nc2cccc(Cl)c2)n1.Cl | 21.8%
COc1cc(C(=O)OC(C)CN2CCCCC2)cc(OC)c1OC.Cl (stereo not shown) | -4.43%
O=C(NCC1CCCN(Cc2ccc3nonc3c2)C1)c1cccc(C(F)(F)F)c1 (stereo not shown) | -61.5%
O=C(Nc1ccc2c(c1)OC1(CCCC1)O2)C1CC1 | 3.79%
c1ccc(CCCc2nc(-c3ccccn3)no2)cc1 | -7.53%
CSCCC(NC(=O)COc1ccccc1)C(=O)N(C)Cc1ccc(F)cc1 (stereo not shown) | -50.3%
COCCNC(=O)c1c(N)n(Cc2ccco2)c2nc3ccccc3nc12 | -6.12%
CCc1ccc(-c2cc(C)no2)cc1S(=O)(=O)N1CCC(C)CC1 | -15.8%
CCOc1ccccc1OCC(=O)Nc1cc(S(=O)(=O)N2CCCCC2)ccc1N1CCN(CC)CC1 | -71.5%
O=C(CSc1ccc(Br)cc1)N1CCN(C(=O)c2ccco2)CC1 | -62.4%
Cn1c(=O)c(=O)n(C)c2cc(S(=O)(=O)NCCOc3ccccc3Cl)ccc21 | 1.26%
NC(=O)Cn1cc(C(=O)C(=O)N2CCOCC2)c2ccccc21 | 1.6%
CS(=O)(=O)N1CCN(c2ccnc3cc(Cl)ccc23)CC1 | -78.6%
CCOC(=O)C1(CC2CCCCO2)CCN(Cc2nc3ccccc3[nH]2)CC1 (stereo not shown) | -19.5%
C=CCNC(=O)c1c(N)n(-c2cccc(S(N)(=O)=O)c2)c2nc3ccccc3nc12 | -4.04%
CC(NC(=O)Cc1ccccc1F)c1ccc(F)cc1 (stereo not shown) | 6.9%
CCC(NC(=O)c1ccccc1O)c1ccccc1 (stereo not shown) | -33.3%
COc1ccc(CNc2c(CO)cnc3c2cnn3C)cc1 | -13%
CC(NCc1ccc(Cl)c(Cl)c1)C(O)c1ccccc1.Cl (stereo not shown) | -0.311%
CC(C)(c1ccccc1)c1ccc(OCC(O)CNC2CCN(Cc3ccccc3)CC2)cc1.O=C(O)C(=O)O (stereo not shown) | -72.8%
CN1CCN(C(=O)CC2C(=O)NCCN2Cc2ccc(-c3ccccc3)cc2)CC1 (stereo not shown) | 2.25%

SMILES | hERG current change (%, negative = inhibition) at 10uM
COc1ccc(C(=O)COC(=O)/C=C/c2ccccc2)cc1 | 6.99%
CN(C)CCNc1nc2sc3c(c2c(=O)n1-c1ccc(F)cc1)CCCCC3 | -33.3%
COc1ccc(OCC(O)CNC(=O)c2ccccc2)cc1 (stereo not shown) | 9.92%
CCCCn1nc(C(=O)N(CCOC)c2c(N)n(CCCC)c(=O)[nH]c2=O)c2ccccc2c1=O | 6.16%
CCN(CC)CC(=O)Nc1c2c(nc3ccccc13)N(C)CC2.O=C(O)C(=O)O | 16.5%
COc1ccc(C2=NS(=O)(=O)N(C)C(C(=O)NCc3ccccn3)=C2)cc1OC | -4.15%
COc1ccc(CNC(=O)C2(CC3CC(c4ccccc4)=NO3)CCN(C(=O)Cc3ccc(F)cc3)CC2)cc1 (stereo not shown) | 18.1%
O=C(NCCCN1CCOCC1)/C(=C/c1cccs1)NC(=O)c1ccccc1 | -21.8%
O=C(NCCCn1ccnc1)c1cc(-c2cccnc2)nc2ccc(Br)cc12 | -45.1%
COCCN1C(=O)C(=O)/C(=C(/O)c2ccc(S(=O)(=O)N3CCOCC3)cc2)C1c1ccc(O)cc1 (stereo not shown) | 3.78%
CCc1ccccc1N1C(=O)/C(=C/c2ccc(N3CCN(C)CC3)o2)C(=O)NC1=S | 1.18%
Cc1cnc(-c2nnc(N(C)C(=O)C3CCCO3)s2)cn1 (stereo not shown) | 2.91%
Cn1c(=O)c2c(ncn2CC(=O)N2CCN(c3cccc(Cl)c3)CC2)n(C)c1=O | -64.2%
CC(C(=O)Nc1ccccc1-c1ccccc1)N1CCOCC1 (stereo not shown) | -2%
CCOc1ccccc1C(=O)Nc1ccsc1C(=O)OC | -0.813%
CCc1cc(C(=O)OC)c(NC(=O)CN2CCN(C(=O)c3ccco3)CC2)s1 | -51.6%
CC(=O)N1CCN(C(=O)c2cc(C)nc3ccccc23)CC1 | 31.1%
COc1ccc(C(CNC(=O)COc2ccc(Br)cc2F)N2CCCC2)cc1 (stereo not shown) | -78.6%
COc1cc(OC)c2c(C)cc(=O)oc2c1C(CCN1CCOCC1)c1ccc2c(c1)OCO2 (stereo not shown) | -68.4%
OCCN1CCN(c2ncnc3c2c(-c2ccccc2)cn3-c2ccc(Br)cc2)CC1 | -15.2%
CC(=O)c1ccc(N=Nc2c(C)[nH]n(-c3ccccc3)c2=O)cc1 | 8.59%
CSc1ncc(CN2CCN(CCC(C)C)C(CCO)C2)cn1 (stereo not shown) | -1.45%

SMILES | hERG current change (%, negative = inhibition) at 10uM
O=C(C1CCN(Cc2ccc(Cl)cc2)CC1)N1CCN(Cc2ccc3c(c2)OCO3)CC1 | -66.6%
NNC(=O)CNC(c1ccccc1)c1cc(Br)ccc1NC(=O)CCN1CCOCC1 (stereo not shown) | 3.67%
CCOC(=O)c1nc2ccccc2c(C)c1C.Cl | -5.73%
NC(=O)c1c(NC(=O)c2cccnc2)sc2c1CCCC2 | 17.5%
CCOCCCNC(=O)C1CCN(S(=O)(=O)c2ccc3nc4c(c(C(=O)O)c3c2)CCCCC4)CC1 | 49.4%
CC(C)Oc1ccc(C(=O)OCC(=O)N2CCCc3ccccc32)cc1 | 6.85%
Cc1ccc(N2CCN(CCCN3C(=O)C4CCCN4C3=O)CC2)cc1.Cl (stereo not shown) | -7.45%
CCN(Cc1nc(-c2ccc(Cl)cc2)no1)CC1CCCO1 (stereo not shown) | -62.9%
CCOc1ccc(OCC)c(S(=O)(=O)NCc2ccccn2)c1 | -1.02%
Cc1cccc(NC(=O)C2CCN(C(=O)[C@@H]3Cc4ccccc4CN3)CC2)c1 | -67.2%
Cc1ccc(S(=O)(=O)N(C)C)cc1NC(=S)N(C)C1CCN(C)CC1 | 16.2%
Cc1ccc(-c2nc3ccccn3c2NCc2ccc3c(c2)OCO3)cc1 | -69.3%
CCCCc1ccc(S(=O)(=O)NC2CCS(=O)(=O)C2)cc1 (stereo not shown) | -2.26%
Cc1nc(N2CCNCC2)c2c3c(sc2n1)CCCC3 | -2.23%
O=C(O)/C(=C\c1ccc(-c2ccccc2[N+](=O)[O-])o1)c1ccccc1 | 23.6%
COc1ccc(NS(=O)(=O)c2cccc(C(=O)NCC3(N(C)C)CCCCC3)c2)cc1 | -40.6%
O=C(CN1CCOCC1)Nc1scc(-c2ccccc2)c1C(=O)N1CCOCC1 | -34.9%
CCCOC(=O)C(C)n1cnc2scc(-c3ccc(C)cc3)c2c1=O (stereo not shown) | 6.79%
O=C(/C=C/Nc1ccc(S(=O)(=O)Nc2cnc3ccccc3n2)cc1)c1cccnc1 | -12.9%
O=C(/C=C/c1ccccc1[N+](=O)[O-])Nc1ccccc1 | 10.1%
Cc1ccc(S(=O)(=O)N(CC(=O)NCc2ccncc2)Cc2ccccc2F)cc1 | -78.6%
O=C(NCCCN1CCOCC1)C1Nc2ccc(OC(F)(F)F)cc2C2C=CCC12 (stereo not shown) | -18.9%

SMILES | hERG current change (%, negative = inhibition) at 10uM
COC(C(=O)N/N=C(\C)CC(=O)Nc1ccc(Cl)cc1C)c1ccccc1 (stereo not shown) | -10.5%
O=C(C[n+]1cc(-c2ccc(Cl)cc2)n2c1CCC2)Nc1nc(-c2ccccc2)cs1.[Cl-] | -0.843%
O=C(C[n+]1cc(-c2ccccc2)n2c1CCC2)Nc1nc(-c2ccccc2)cs1.[Cl-] | -35.1%
O=C(CCc1ccccc1)Nc1cc2c(cc1Cl)OCCO2 | -7.19%
NC(=O)C1CCN(C(=O)CN(C2CCCCC2)S(=O)(=O)c2ccc(F)cc2)CC1 | -13.4%
CN(C)S(=O)(=O)c1cccc(C(=O)NC2CCSc3ccccc32)c1 (stereo not shown) | -5.74%
CC(C)CCC1(CCNC(=O)c2cccs2)CCOC(C)(C)C1 (stereo not shown) | -8.99%
CCc1cccc(N(C(=O)c2csnn2)C(C(=O)NC(C)(C)C)c2ccccn2)c1 (stereo not shown) | 1.65%
COC(=O)c1ccc(NC(=O)CSc2nnc(C)n2-c2ccccc2)cc1 | -2.35%
O=C(Nc1ccc(Br)cc1Br)C1CC(=O)N(Cc2ccccc2)C1 (stereo not shown) | 10.7%
O=C(CCCOc1ccc(Cl)cc1)Nc1cccc(C(=O)O)c1 | 13%
CN(C)S(=O)(=O)c1cccc(COc2ccccc2C(=O)Nc2ccccc2)c1 | -14.4%
CC(C)n1c(SCc2ccc(Cl)cc2)nc2c1c(=O)[nH]c(=O)n2C | 18.5%
Fc1ccc(NCc2nnc(SCc3nnc(-c4ccccc4)o3)n2CC2CCCO2)cc1 (stereo not shown) | -53.1%
COc1ccc(NC(=O)c2ccccc2NC(=O)c2ccco2)cc1 | 18.5%
O=C(NCCc1cccc(C(F)(F)F)c1)C1CCC(=O)N(CCc2cccc(F)c2)C1 (stereo not shown) | -56.8%
CCOC(=O)C1CCN(S(=O)(=O)c2ccc3c(c2)CC(=O)N3C)CC1 | -22%
O=C1/C(=C/N(C(=O)c2ccco2)c2ccc(Br)cc2)Sc2ccccc21 | -7.76%
CCOc1ccc(CSC2=NCCN2)cc1Cl.Cl | -50.9%
